The nature of the assay: adipocyte viability effects, profiling panel, cell-based, 3T3-L1 adipocytes, calcein-AM fluorescence, 48 h, basal (AID 1163). Also: test concentration not given here. To be noted: 3T3-L1 adipocytes viability, higher = more signal.
With `COc1ccc(C#Cc2ccc3c(c2)[C@]2(C(=O)N3)[C@H](c3ccc(O)cc3)N3[C@H](c4ccccc4)[C@H](c4ccccc4)OC(=O)[C@H]3[C@@H]2C(=O)O)cc1`, the z-score is 0.943.
As to `COC(=O)[C@@]1(Cc2ccccc2)[C@H]2c3cc(C(=O)N(C)C)n(CCN4CNCC4=O)c3C[C@H]2CN1C(=O)c1ccccc1`, the z-score is -0.391.
The same measure for `O=C1OCC=C[C@H]2OC34C=CCN(Cc5ccccc5)C(=O)[C@H]3N(CCCCCCO)C(=O)[C@@H]4[C@@H]12` (stereo partly drawn): 0.98; for `COc1cc2c(cc1OC)CN(C(=O)[C@@H]1[C@H]3C(=O)O[C@H](c4ccccc4)[C@H](c4ccccc4)N3[C@H](c3ccc(OCCO)cc3)[C@@]13C(=O)Nc1ccccc13)CC2`: 1.04.
The same measure for `COCCOC(=O)N1C(=O)[C@@]2(c3cc(C#CC4=CCCCC4)ccc31)[C@H](C(=O)N1CCCCCCC1)[C@H]1C(=O)O[C@H](c3ccccc3)[C@H](c3ccccc3)N1[C@@H]2c1ccc(O)cc1`: 0.936; for `C=CCC(OC(C)=O)[C@@H]1[C@@H](N(Cc2cc3ccccc3o2)C(=O)Cc2ccc(F)cc2)c2cc(OCCCO)ccc2N1C(=O)c1ccc2ccccc2c1` (stereo partly drawn): -0.0993.
Take `CCOC(=O)C[C@H]1[C@H](OC(=O)Cc2ccc3c(c2)OCO3)[C@@H](NC(=O)Cc2ccc(OC)cc2)c2cc(OCCCO)ccc2N1C(=O)c1ccc2ccccc2n1`: the z-score is 0.189.
For the molecule `COCCOC(=O)N1C(=O)[C@@]2(c3cc(C#Cc4ccc(OC)cc4)ccc31)[C@H](c1ccc(O)cc1)N1[C@H](c3ccccc3)[C@H](c3ccccc3)OC(=O)[C@H]1[C@@H]2C(=O)N1CCCCCCC1`, the z-score is 0.703.
